Source: PubChem (several laboratories)
GalR3 antagonist = GalR3 antagonists in HEK293 cells, primary screen, cell-based, fluorescence readout. Galanin receptor type 3 (Homo sapiens), O60755. HEK293 GalR3-CNG cAMP membrane potential fluorescence; galR3 body fused to GalR1 C-terminus. inhibition, % at 3 µM. actives 0.44% (n = 360,000). AID 651719, 2012;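 active = inhibition above the screen-wide average plus 3 SD, cut at about 13% in these data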;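 note: forskolin and galanin both at EC90 stimulate the cells; cAMP rise reported by CNG channel membrane potential dye signal; 0% = forskolin plus galanin with DMSO and 100% = forskolin alone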
Target sequence (O60755 1-299 limits assumed): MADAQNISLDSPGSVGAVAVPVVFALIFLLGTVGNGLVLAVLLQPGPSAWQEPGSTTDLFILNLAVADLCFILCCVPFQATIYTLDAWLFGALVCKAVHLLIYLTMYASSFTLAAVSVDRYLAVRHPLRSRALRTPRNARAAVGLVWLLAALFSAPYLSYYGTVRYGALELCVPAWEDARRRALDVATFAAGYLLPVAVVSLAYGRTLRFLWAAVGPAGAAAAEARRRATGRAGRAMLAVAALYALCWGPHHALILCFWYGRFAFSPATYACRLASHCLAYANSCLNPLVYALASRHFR
aDG glyco act = activators of alpha-DG glycosylation, primary screen, uHTS, Pro5-aDG cells, AlphaScreen; alpha-DG glycosylation AlphaScreen (IIH6); 0% Pro5, 100% B10-LARGE cell signal; AID 624168, 2012; actives 0.22% (n = 360,000); activation, % at 10 µM;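 active = activation of at least 8% versus controls, or a plate z-score of at least 8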;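 note: Pro5 are CHO cells carrying HIG-tagged alpha-DG that lacks glycosylation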
COUP-TFII inh = NR2F2 transcriptional activity inhibitors, primary screen, cell-based, luciferase reporter, HEK293T, luminescence; HEK293T NGFI-A luciferase reporter; actives 0.7% (n = 370,000); inhibition, % at 8.6 µM; AID 686940, 2013;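 active = inhibition above a per-plate cutoff, mean inhibition of test wells between control levels plus 3 SD, cut at about 38% in these data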;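 note: cells cotransfected with COUP-TFII expression vector driving the NGFI-A reporter; 0% = median of COUP-TF2 test wells and 100% = reporter-only cells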
Target sequence (P24468 whole entry, looked up): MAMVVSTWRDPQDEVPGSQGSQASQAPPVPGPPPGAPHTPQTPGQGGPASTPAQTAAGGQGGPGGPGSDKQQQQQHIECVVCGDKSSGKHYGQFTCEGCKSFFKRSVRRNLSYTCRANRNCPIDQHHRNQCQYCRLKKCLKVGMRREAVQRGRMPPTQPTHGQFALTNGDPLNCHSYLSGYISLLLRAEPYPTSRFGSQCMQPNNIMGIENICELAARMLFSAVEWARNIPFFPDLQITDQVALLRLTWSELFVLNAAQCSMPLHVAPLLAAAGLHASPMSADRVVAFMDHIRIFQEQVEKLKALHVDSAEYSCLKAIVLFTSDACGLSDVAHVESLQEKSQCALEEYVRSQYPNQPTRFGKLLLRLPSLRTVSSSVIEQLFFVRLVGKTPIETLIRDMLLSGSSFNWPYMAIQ
Env fusion inh = inhibitors of HIV-1 Env-driven cell-cell fusion, primary screen, HeLa-JRFL effector, CEM21 target cells, luciferase; inhibition, % at 12.3 µM; actives 1.1% (n = 360,000); AID 651610, 2012;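 active = mean replicate inhibition score of at least 50 and every replicate individually at or above 50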;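 note: 0% = plate neutral controls and 100% = maraviroc near 300 nM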
Gli-Sufu antag = Gli-Sufu pathway antagonists, primary screen, luciferase luminescence, Sufu-KO-LIGHT cells, uHTS; actives 0.74% (n = 340,000); Sufu-KO-LIGHT fibroblasts, Gli luciferase reporter luminescence; inhibition, % at 5 µM;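 active = inhibition above about 55%, limit read from the data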;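 note: 0% = DMSO-treated cells and 100% = wells with medium but no cells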
GalR3 conf = GalR3 antagonist hit confirmation, cell-based, fluorescence, triplicate; inhibition, % at 3 µM; shares compounds with GalR3 antagonist; AID 652245, 2013; HEK293 GalR3 CNG cAMP biosensor, membrane potential fluorescence; galR3 fused to GalR1 carboxy tail; challenged with forskolin and galanin at EC90; actives 59% (n = 1,600);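 active = inhibition above the primary screen's cutoff, the mean inhibition of all screened compounds plus 3 SD, cut at about 13% in these data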;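 note: 0% = forskolin plus galanin and 100% = forskolin alone with DMSO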
HEK-CNG parental = nonspecific cAMP agonists in parental HEK-CNG cells, counter-screen for GalR3 antagonist project, cell-based, fluorescence, high throughput; shares compounds with GalR3 antagonist; HEK293-CNG parental cells, cAMP membrane potential fluorescence; normalised: DMSO wells 0%, forskolin wells 100%; activation, % at 3 µM; actives 10% (n = 1,600); in the data active = activation above about 1.3%
An asterisk follows results filed as active; i = inactive; u = inconclusive; x = no result given; [ ] = dose if it differs, or a comment. Sampled rows, rich in hits. Any-hit rate of the full collection: about 2.1%.

SMILES | GalR3 antagonist | aDG glyco act | COUP-TFII inh | Env fusion inh | Gli-Sufu antag | GalR3 conf | HEK-CNG parental
N#C/C(N=Nc1ccccc1O)=N\Nc1ccccc1O | 60.6* | -0.2 | 2.8 | -7.3 | 17.4 | 83.7* | -1.8
COc1ccccc1CNC(=O)[C@H](CCSC)NC(=O)[C@@H]1Cc2ccccc2CN1 | 21.9* | -0.1 | 15.2 | x | -22.5 | 11.6 | 0.3
Cc1ccc(S(=O)(=O)N(C)C[C@H]2Oc3cc(C#CC4CCCC4)ccc3S(=O)(=O)N([C@H](C)CO)C[C@H]2C)cc1 | -2.6 | -0.2 | 11.2 | 7.0 | x | x | x
CCN(Cc1ccccc1)c1ccc(/C=N/NC(=O)c2cccc(S(=O)(=O)N3CCOCC3)c2)cc1 | 23.6* | 1.0 | 9.3 | u | 6.0 | 88.5* | -2.1
O=C(c1cccs1)N1CCN(c2nc3ccccc3s2)CC1 | -3.3 | 0.0 | -4.6 | -12.9 | -8.0 | x | x
COc1ccc(NCc2nnc(SCC(=O)Nc3ccccc3)n2C)cc1 | x | -0.1 | 7.1 | -15.5 | -8.8 | -0.6 | -0.1
COCCCN1C(=O)c2ccc(C(=O)OCC(=O)N(C)c3ccccc3)cc2C1=O | x | 0.0 | 5.3 | 10.9 | 1.5 | -0.6 | -0.1
CN1C(=O)c2cc(NC(=O)Nc3ccccc3F)ccc2OC[C@@H]2O[C@@H](CC(=O)O)CC[C@H]21 | x | x | x | -2.2[16.7 µM] | x | x | x
O=C(Oc1ccc(Br)cc1C(=O)/C=C/c1ccccc1F)c1ccco1 | 23.8* | -0.2 | 7.9 | 1.9 | 2.3 | 11.8 | 0.1
Cc1cc2c(ccc3c2no[n+]3[O-])nn1 | 13.7* | 0.2 | -1.7 | x | 6.1 | 13.2* | 0.1
CN(C)c1nc(OCCNC(=O)Nc2ccc(Cl)cc2)nc(N(C)C)n1 | -3.7 | 0.0 | -23.2 | 2.8 | 5.8 | x | x
COc1cccc(-c2cnc3c(c2)C(=O)N([C@@H](C)CO)C[C@H](C)[C@@H](CN(C)CC2CCCC2)O3)c1 | x | x | x | 10.4[16.7 µM] | x | x | x
O=C(NC1CCCCC1)c1ccc(S(=O)(=O)NCc2ccco2)cc1 | -1.6 | 0.2 | 6.3 | -34.9 | 4.1 | x | x
O=C(Nc1ccccc1)Nc1ccc2c(c1)[C@H]1C[C@H](CC(=O)N3CCCCC3)O[C@@H](CO)[C@H]1O2 | x | x | x | 52.6[16.7 µM] | x | x | x
CC(=O)Nc1ccc(S(=O)(=O)NCC(=O)OCC(=O)N2CCc3ccccc32)cc1 | 12.8* | -0.2 | 2.1 | x | -7.8 | 0.2 | -0.1
Cc1ccc(S(=O)(=O)NN2C(=O)c3ccccc3NC2c2ccccn2)cc1 (configuration not stated) | 14.0* | -0.5 | 13.0 | 10.0 | 10.7 | -1.2 | 0.0
CCNC(=O)C[C@H]1CC[C@H]2[C@H](COc3ccc(NS(=O)(=O)c4ccccc4C)cc3C(=O)N2C)O1 | x | x | x | 0.1[16.7 µM] | x | x | x
C/C=C/c1cnc2c(c1)C(=O)N([C@H](C)CO)C[C@@H](C)[C@H](CN(C)Cc1ccc3c(c1)OCO3)O2 | x | x | x | -2.7[16.7 µM] | x | x | x
O=c1[nH]c2cc(NCCO)c([N+](=O)[O-])cc2[nH]1 | 20.9* | -0.1 | 1.1 | -7.8 | -5.2 | 33.0* | 2.8*
C[C@H]1CN([C@@H](C)CO)C(=O)Cc2cc(NC(=O)C3CC3)ccc2O[C@H]1CN(C)S(=O)(=O)c1ccc(F)cc1 | x | x | x | 15.6[16.7 µM] | x | x | x
NS(=O)(=O)OCCCc1ccccc1 | -0.5 | 0.0 | -16.4 | -0.5 | -4.0 | x | x
O=C(N[C@H]1CC[C@H](CCn2cc(C3(O)CCCC3)nn2)O[C@H]1CO)c1ccccc1F | x | x | x | -0.4[16.7 µM] | x | x | x
COc1ccc(S(=O)(=O)N[C@H]2CC[C@H](CC(=O)N3CCN(c4ccccc4)CC3)O[C@H]2CO)cc1 | x | x | x | 7.6[16.7 µM] | x | x | x
O=c1[nH]c2cc(Cl)c([N+](=O)[O-])nc2[nH]1 | 24.4* | 0.0 | -2.2 | -38.3 | x | 23.6* | 0.4
Cc1ccc(S(=O)(=O)N2CCC(=O)N(CCOCc3ccccc3)CC2)cc1 | -3.3 | 0.0 | -2.9 | 20.6 | 0.4 | x | x
SMILES | GalR3 antagonist | aDG glyco act | COUP-TFII inh | Env fusion inh | Gli-Sufu antag | GalR3 conf | HEK-CNG parental
C[C@@H]1CN([C@@H](C)CO)C(=O)c2cc(NC(=O)Nc3ccccc3)ccc2O[C@@H]1CN(C)Cc1ccc(-c2ccccc2)cc1 | x | x | x | 12.9[16.7 µM] | x | x | x
CCCCCN(C(=O)CCc1cn(CCCCC)c2ccccc12)c1ccc(N(C)c2ccccn2)cc1 | -7.8 | x | 9.0 | 22.9 | x | x | x
CCCCCn1c(CN2CCN(C(=O)OCC)CC2)nc2c1c(=O)n(C)c(=O)n2C | -7.8 | 0.1 | 6.0 | x | 6.3 | x | x
O=C(C[C@@H]1C=C[C@H](NS(=O)(=O)c2ccc(F)cc2)[C@H](CO)O1)NCCN1CCCCC1 | x | x | x | -17.6[16.7 µM] | x | x | x
Fc1ccc(C2=CC(c3ccc(Br)o3)n3ncnc3N2)cc1 (configuration not stated) | x | -0.1 | x | x | 12.8 | x | x
CCC1CSC(Nc2ccc(C(=O)/C=C/c3ccc(Br)cc3)cc2)=N1 (configuration not stated) | -2.4 | 0.8 | 8.9 | 6.1 | 37.3 | x | x
COc1cccc(C2N(c3ccccc3)CCN2c2ccccc2)c1OC | 13.8* | -0.3 | 17.2 | -0.5 | -3.5 | 8.5 | 0.3
C[C@@H]1CN([C@H](C)CO)C(=O)c2cc(-c3cccnc3)cnc2O[C@H]1CN(C)C(=O)C1CCC1 | x | x | x | -0.3[16.7 µM] | x | x | x
CC(=O)OCC(=O)Nc1ccc(Cl)cc1Cl | 18.8* | 0.6 | -8.1 | x | 7.7 | 0.0 | 0.1
Cn1c(=O)c2c(nc(NCc3cccnc3)n2Cc2ccc(Cl)cc2)n(C)c1=O | 23.5* | -0.2 | 3.7 | x | -1.0 | 9.1 | 1.1
C[C@@H]1CN([C@H](C)CO)C(=O)c2cc(NC(=O)Nc3ccccc3)ccc2O[C@H]1CN(C)Cc1ccccc1 | x | x | x | 0.9[16.7 µM] | x | x | x
O=C1C(C=NC2CC2)=C(O)c2ccccc21 | 13.5* | 0.3 | -32.6 | x | -21.7 | 3.6 | 0.1
Cc1cc(=S)c2cccc(C)c2[nH]1 | 21.4* | x | 14.1 | 9.8 | -3.4 | 29.7* | 0.1
CCCCCCCCCC(=O)N/N=C(\C)c1cccnc1 | 13.7* | 0.6 | -8.1 | -4.6 | 3.5 | 0.3 | 0.4
CC1CN(C)C(C)C/C1=N/Oc1ccccc1[N+](=O)[O-] (configuration not stated) | 13.2* | -0.3 | 4.1 | 12.1 | 5.2 | 2.7 | 0.4
